# An excerpt weighted towards active compounds, which were near 3.8% of everything screened.
# Yeast superoxide = reduction of superoxide in aged yeast, primary screen, HTS. S. cerevisiae aged cells, superoxide DHE fluorescence; hits give low values. superoxide response (% of plate mean), % at 10 µM. 330,000 tested, 0.18% active. AID 2690, 2010;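 active = superoxide response under a set limit, about three screen SD below normal, cut at about 65% in these data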;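 note: yeast aged for seven days with compound at 30 °C before DHE staining; 100% = average MFI of all compound-treated wells on the plate with controls excluded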
# H9c2 protect = cardioprotection against H2O2-induced cell death, primary screen, uHTS, H9c2 cells, ATPLite luminescence; AID 588492, 2011; H9c2 cardiomyocytes, H2O2 injury protection, 2 h; 360,000 tested, 0.63% active; protection from H2O2 cell death, % at 20 µM;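 active = compounds giving at least 50% protection of heart cells from peroxide-induced death in the single-dose screen, raw or plate-pattern-corrected value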;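 note: 0% = DMSO wells with peroxide and 100% = DMSO wells without peroxide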
# SUMO Mot1 rescue = yeast Mot1-301 growth rescue at high temperature, primary screen, SUMOylation pathway inhibitor project, S. cerevisiae, ATP luminescence, 38.5C | S. cerevisiae Mot1-301 growth rescue; percent above DMSO median, 100 means doubled | growth rescue, % at 18.8 µM | 320,000 tested, 1% active;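 active = every valid replicate shows activation above 250% relative to neutral control wells; inactive = the rest, any valid replicate at or below 250%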;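 note: OY570 slx delta 5 strain wells were the positive control but not used for scaling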
# FAS TE block = FAS thioesterase domain inhibitors, primary screen, biochemical, fluorescence intensity, uHTS; inhibition, % at 15 µM; Fatty acid synthase (Homo sapiens), P49327; 360,000 tested, 0.67% active; AID 602261, 2012; recombinant FAS-TE, OMFH fluorogenic substrate, fluorescence endpoint;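 active = compounds whose normalised, plate-corrected inhibition of enzyme fluorescence in the single-dose primary screen is 50% or more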;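 note: 0% = DMSO with enzyme and 100% = substrate without enzyme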
# aDG glyco act = activators of alpha-DG glycosylation, primary screen, uHTS, Pro5-aDG cells, AlphaScreen | alpha-DG glycosylation AlphaScreen (IIH6); 0% Pro5, 100% B10-LARGE cell signal | 360,000 tested, 0.22% active | activation, % at 10 µM;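 active = activation of at least 8% versus controls, or a plate z-score of at least 8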;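 note: Pro5 are CHO cells carrying HIG-tagged alpha-DG that lacks glycosylation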
# MPTP block = mitochondrial permeability transition pore inhibitors, primary screen, biochemical, isolated mouse mitochondria, absorbance; 360,000 tested, 1.4% active; Ca2+ swelling absorbance, 30 min; inhibition, % at 10 µM; AID 602449, 2012;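 active = inhibition of 50% or more, scaled per plate between neutral and stimulator controls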;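 note: 0% = DMSO wells given calcium and 100% = 1 mM EGTA wells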
# Active calls of the source: *; nt = not tested or not shown; + = active, no number.
SMILES,Yeast superoxide,H9c2 protect,SUMO Mot1 rescue,FAS TE block,aDG glyco act,MPTP block
O=C(N/N=C/c1cc(Br)ccc1O)c1ccccc1Cl,99,56*,-23,32,0,11
O=C(CSc1nnnn1C1CCCC1)NCCc1ccccc1,104,-2,-3,-3,0,0
c1ccc(N2CCOCC2)c(Nc2nc3ccccc3n3cnnc23)c1,117,81*,-7,11,0,0
COc1ccccc1N/N=C/c1c(CO)cnc(C)c1O,95,8,5,0,0,0
CS(=O)(=O)c1ccc(-c2cnc3c(NC=O)cc(-c4ccsc4)cn23)cc1,nt,81*,nt,5,0,-1
N#Cc1cccc2cnccc12,91,6,329*,-7,0,-4
CC(=O)/C=C1\OCc2ccccc21,nt,nt,nt,nt,0,0
COc1ccc(/C=N/NC(=O)c2cc(OC)c(OC)c(OC)c2)cc1CN1CCc2cc(OC)c(OC)cc2C1C (configuration not stated),112,66*,80,-5,0,1
O=C(NCc1ccc(Cl)c(Cl)c1)C1CCCC1,100,2,6,22,0,4
O=C(O)C[C@H]1c2cc(F)ccc2S(=O)(=O)N1C1CCN(Cc2ccccc2)CC1,105,3,-3,-8,0,1
COCCN1CCN(C(=O)c2ccc3oc(CCc4ccccc4)nc3c2)CC1,99,-1,-17,-2,0,0
Cc1ccc(C)c(NC(=O)c2ccccc2C(=O)c2ccccc2)c1,96,2,715*,11,1,-1
Cc1cnc(C(=O)Nc2nnc(SCc3c(Cl)cccc3Cl)s2)cn1,99,54*,-9,-1,0,0
CN1CCN(C(=O)C(=O)c2cn(CC(=O)N3CCOCC3)c3ccccc23)CC1,nt,2,nt,-5,0,-2
O=C1OC(Nc2cc(Br)cc3cccnc23)c2ccccc21 (configuration not stated),125,-13,-17,-1,7.4*,0
COCCN(C(=O)CSc1nc2ccccc2o1)c1c(N)n(Cc2ccccc2)c(=O)[nH]c1=O,95,-3,-9,-4,0,0
CCOc1ccc(C2C(C(=O)c3ccco3)=C(O)C(=O)N2CCN2CCOCC2)cc1 (configuration not stated),120,2,3,1,1,-1
CCN(CC)c1ccc(C(=O)O)cc1,110,4,19,-7,0,1
Nc1[nH]c(C(=O)c2ccccc2)c(-c2ccc(C(F)(F)F)cc2)c1C(=O)NCc1ccc(Cl)cc1Cl,nt,nt,nt,2,1,1
Cc1cccc(NC(=O)C2CCN(C(=O)N3CCOc4ccccc43)CC2)c1C,100,5,4,-2,0,-2
COC1=CC(=O)[C@@]2([C@@H]1O)[C@@H](Cl)C[C@]13C(OC)=C(OC)C(=O)C[C@]21CCN3C,101,1,-8,-10,0,0
O=C(Cn1nnc2ccccc21)c1ccc(Cl)cc1,93,5,-19,-5,0,1
COc1ccc(Br)cc1C(=O)Nc1cccc(-c2nnc(-c3ccco3)o2)c1,128,-5,331*,16,0,6
CCOc1ccc(C(=O)Nc2ccc3[nH]ncc3c2)cc1,90,-14,319,-5,0,0
CCc1ccc(OCC(O)CN2CCN(c3ccccc3)CC2)cc1 (configuration not stated),103,-6,189,1,0,0
SMILES,Yeast superoxide,H9c2 protect,SUMO Mot1 rescue,FAS TE block,aDG glyco act,MPTP block
COC(=O)c1cc(OC)c(OC)cc1NC(=O)c1ccc(C)o1,115,50*,-5,0,0,-4
CN1c2ccccc2C(O)=C(C(=S)Nc2ccccc2)S1(=O)=O,110,-12,0,-6,0,-1
Cc1nc2ccccc2nc(C)c1=NOCc1cccc(Cl)c1,98,-14,-7,17,0,1
Cc1nnc(SCC(=O)N/N=C/c2cn(-c3ccccc3)nc2-c2ccccc2)n1-c1ccccc1,102,54*,12,11,2,-2
NC(=O)Nn1c(CCC(=O)O)ccc1-c1ccc(F)cc1,92,7,349*,-7,0,1
O=C(O)Cn1cc(/C=N/NC(=O)c2cc3cc(Br)ccc3o2)c2ccccc21,95,-1,+,3,0,2
O=C(CSC(=S)N1CCCC1)N/N=C/c1c(O)[nH]c(=S)[nH]c1=O,92,5,18,-3,0,-16
O=C(Nc1cccc(Cl)c1)c1nc[nH]c1C(=O)NCCCNC(=O)c1[nH]cnc1C(=O)Nc1cccc(Cl)c1,100,80*,8,4,0,1
CCCNC(=O)C1(C)CCCN(C(=O)c2ccc(OC(F)F)cc2)C1 (configuration not stated),nt,0,nt,-10,0,1
CCCCc1cc(=O)oc2cc(OCC(=O)NCc3ccccn3)ccc12,96,-3,322*,0,0,-2
CCOC(=O)c1c(C)[nH]c(C(=O)N2CCN(c3ccc(OC)cc3)CC2)c1C,99,0,-5,0,0,2
Cc1c(C(=O)OCC(=O)c2ccc3c(c2)OCCO3)oc2ccccc12,92,-17,312*,6,0,1
O=C(Nc1ccc(Cl)c(Cl)c1)c1ccc(Cl)c(Cl)c1,89,-17,-6,12,1,23
COc1cccc(Cn2nc(C(=O)O)c3ccccc3c2=O)c1,81,64*,-18,5,0,0
COC(=O)c1ccccc1NCc1cc(=O)oc2cc(O)c(O)cc12,85,67*,-10,22,0,4
Cc1ncc(CO)c2cc(C(=O)Nc3ccccc3Cl)c(=Nc3cccc(C(N)=O)c3)oc12,108,61*,-7,-5,0,0
Cc1ccc([C@H]2N[C@]3(CCCN(Cc4ccccc4)C3=O)[C@H]3C(=O)N(C)C(=O)[C@@H]23)cc1,nt,0,nt,-8,0,-3
O=C(CCc1nc2ccccc2c(=O)[nH]1)N1CCN(c2ccc(F)cc2)CC1,95,72*,1,-9,0,-1
C[C@@H]1C(c2cccc(Cl)c2)=NN(c2ccc(Br)cc2)[C@H]1C(=O)N1CCOC1=O,92,2,nt,56*,0,2
COc1ccccc1-c1cc(NC=O)c2ncc(-c3ccc(S(C)(=O)=O)cc3)n2c1,nt,30,nt,-4,0,0
